About 14,000 (4.5%) of roughly 310,000 compounds showed an effect of 50% or more. The effect is printed as a negative number. The list comes from a sample in which strong results are over-represented; it also holds similar structures and randomly drawn compounds.
Each molecule was assayed against human ether-à-go-go-related gene (hERG) potassium channel (human, UniProt Q12809) (assay: primary screen, population patch clamp on CHO cells stably expressing hERG; higher = less effect of the substance).
Sequence of human ether-à-go-go-related gene (hERG) potassium channel (Q12809 whole entry, looked up): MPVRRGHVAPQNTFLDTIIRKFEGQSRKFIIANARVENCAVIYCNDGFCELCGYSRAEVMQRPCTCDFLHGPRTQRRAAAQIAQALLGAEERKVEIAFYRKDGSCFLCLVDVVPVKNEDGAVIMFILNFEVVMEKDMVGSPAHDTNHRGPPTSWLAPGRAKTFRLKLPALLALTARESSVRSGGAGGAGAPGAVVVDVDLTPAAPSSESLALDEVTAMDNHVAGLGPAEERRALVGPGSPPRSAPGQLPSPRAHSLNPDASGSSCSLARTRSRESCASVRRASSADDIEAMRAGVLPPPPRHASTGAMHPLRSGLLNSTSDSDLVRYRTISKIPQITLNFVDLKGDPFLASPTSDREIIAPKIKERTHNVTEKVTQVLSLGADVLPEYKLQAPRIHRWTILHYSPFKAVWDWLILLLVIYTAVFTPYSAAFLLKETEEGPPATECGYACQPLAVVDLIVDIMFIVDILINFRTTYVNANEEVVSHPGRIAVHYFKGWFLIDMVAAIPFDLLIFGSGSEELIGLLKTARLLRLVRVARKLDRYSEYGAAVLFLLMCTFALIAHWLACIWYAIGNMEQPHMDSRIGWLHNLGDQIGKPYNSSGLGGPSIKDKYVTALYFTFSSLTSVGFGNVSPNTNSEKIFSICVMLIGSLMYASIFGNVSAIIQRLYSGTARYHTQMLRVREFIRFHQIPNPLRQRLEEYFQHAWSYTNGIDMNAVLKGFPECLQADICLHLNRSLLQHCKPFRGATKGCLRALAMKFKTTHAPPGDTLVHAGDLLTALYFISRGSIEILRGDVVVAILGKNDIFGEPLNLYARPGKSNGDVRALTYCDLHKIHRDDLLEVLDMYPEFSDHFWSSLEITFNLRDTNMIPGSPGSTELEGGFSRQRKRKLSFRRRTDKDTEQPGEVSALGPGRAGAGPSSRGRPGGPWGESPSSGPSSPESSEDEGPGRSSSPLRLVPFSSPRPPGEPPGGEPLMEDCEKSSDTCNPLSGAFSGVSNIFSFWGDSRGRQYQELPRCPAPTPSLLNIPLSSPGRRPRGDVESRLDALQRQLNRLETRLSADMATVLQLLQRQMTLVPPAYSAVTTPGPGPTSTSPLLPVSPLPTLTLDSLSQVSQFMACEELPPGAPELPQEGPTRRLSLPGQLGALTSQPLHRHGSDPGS
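Also: peak tail current of the secondary pulse compared with the same well before compound.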

Row | SMILES | hERG current change (%, negative = inhibition) at 10uM
1 | O=C(c1ccc([N+](=O)[O-])cc1)N1CCN(c2ncc(Br)cn2)CC1 | -32%
2 | CCOc1ccc2nc(N(CCN(C)C)C(=O)c3ccc4ccccc4c3)sc2c1.Cl | 4.67%
3 | Cc1cc(NC(=O)CCC(=O)N(Cc2ccccc2)C(C(=O)NC2CCCC2)c2ccco2)no1 (stereo not shown) | -21.8%
4 | CCOC(=O)c1[nH]c2ccccc2c1NC(C)=O | -3.18%
5 | CC(CC(=O)N(C)CC(=O)Nc1ccc(N2CCOCC2)cc1)c1ccccc1 (stereo not shown) | -13.3%
6 | CN(c1ccccc1C(=O)N1CCCC1)S(C)(=O)=O | -9.73%
7 | CN1CCN(/N=C/c2ccc(-c3ccc([N+](=O)[O-])cc3)o2)CC1 | -66%
8 | CC(=O)N(Cc1cccnc1)c1cccc(-c2nc3ccccc3s2)c1 | -51.1%
9 | O=C(CCc1nc2ccccc2c(=O)[nH]1)N1CCN(C/C=C/c2ccccc2)CC1 | -42.4%
10 | COc1ccc(CCN(Cc2ccc(C(C)C)cc2)S(=O)(=O)c2ccc(S(=O)(=O)N(C)C)cc2)cc1OC | -11.1%
11 | O=C(COC(=O)c1cn(-c2ccccc2)nc1-c1cccnc1)NC1CC1 | -0.964%
12 | CCCCc1c(C)nc2ccccc2c1SCCC(=O)O | 14.8%
13 | Cc1ccccc1C(=O)N1CCC(C(=O)NC(C)c2ccc(-n3ccnc3)cc2)CC1 (stereo not shown) | -23%
14 | COc1ccc(C(=O)N2CCC(C(=O)NC3CC3)CC2)cc1 | 4.25%
15 | CN1CCN(C(=O)N2c3ccccc3CCc3ccccc32)CC1 | 11.9%
16 | O=C(NCC1CCN(C(=O)c2cccc([N+](=O)[O-])c2)CC1)c1cccc([N+](=O)[O-])c1 | -53.5%
17 | CCCCn1c(CN(C)Cc2ccccc2)nc2c1c(=O)n(C)c(=O)n2C | -39.9%
18 | CCOC(=O)c1c(C)[nH]c(C)c1C(=O)CSc1nnc(-c2ccco2)n1Cc1ccccc1 | -19.3%
19 | CCN(CC)S(=O)(=O)c1ccc(NC(=O)CCN2C(=O)C3CC=CCC3C2=O)cc1 (stereo not shown) | -30%
20 | CC1=CN2C(=N)/C(=C/c3ccc(Sc4ccc(C)cc4)o3)C(=O)N=C2S1 | 10.1%
21 | Cc1ccc(-n2c(-c3ccccc3)c[n+]3c2CCc2ccccc2-3)c(C)c1.[Br-] | -93%
22 | COc1cccc(C(O)Cc2nc3ccccc3n2C)c1OC (stereo not shown) | 23.7%
23 | C/C(=N\NC(=S)NC1CCCCC1)c1c(F)cccc1F | -35%
24 | CCc1ccc2nc(N3CCC(C(=O)N4CCC5(CC4)OCCO5)CC3)sc2c1 | -42.5%
25 | O=C(Nc1ccc(S(=O)(=O)N2CCCCC2)cc1)C1CCN(C(=O)c2ccc(F)cc2)CC1 | -33.7%
26 | COc1cccc(-n2ccnc2SCC(=O)Nc2nccs2)c1 | -6.22%
27 | CCOc1ccc2nc(COC(=O)c3ccco3)c(C(C)=O)[n+]([O-])c2c1 | 0.493%
28 | O=C(CSc1nnc(-c2ccco2)n1Cc1ccco1)NCc1cccs1 | -33.1%

Row | SMILES | hERG current change (%, negative = inhibition) at 10uM
29 | CCOC(=O)C1(Cc2cccc(OC)c2)CCN(C2CCOCC2)CC1 | -68.7%
30 | CCc1nnc(NC(=O)c2ccc(S(=O)(=O)N(CC)Cc3ccccc3)cc2)o1 | -12.9%
31 | O=C1NC(Cc2ccccc2)c2nc3ccccc3c(=O)n2-c2cc(Cl)ccc21 (stereo not shown) | 11.4%
32 | O=C(CN1CCN(C(=O)c2ccco2)CC1)Nc1cc(C(F)(F)F)ccc1Cl | -63.6%
33 | CCC(C)(C)n1nnnc1CN1CCC(c2nc3ccc(C)cc3[nH]2)CC1 | -48.3%
34 | CCc1cc[n+](C2=C([O-])c3ccccc3C(=O)/C2=N\S(=O)(=O)c2cccs2)cc1 | -11.6%
35 | COc1cc(OC)cc(C(=O)OCC(=O)NCc2ccc3c(c2)OCO3)c1 | 12.9%
36 | O=C(O)Cc1sc(NCCc2ccccc2)nc1-c1ccc(F)cc1 | 3.77%
37 | O=C(Nc1ccc(F)cc1F)c1cc(=O)n(-c2ccccc2)c(=O)[nH]1 | 6.37%
38 | CC(CC(=O)N1CCN(S(=O)(=O)c2ccc([N+](=O)[O-])cc2)CC1)c1ccccc1 (stereo not shown) | -67.8%
39 | CCN(C(=O)CSc1nc2cc(Cl)ccc2c(=O)n1Cc1ccco1)C1CCS(=O)(=O)C1 (stereo not shown) | -74.7%
40 | COc1ccc(-c2nnc3sc(-c4ccccn4)nn23)cc1 | -13.2%
41 | O=C(NCCc1ccc(C(F)(F)F)cc1)C1CC(=O)N(c2ccc3c(c2)OCCO3)C1 (stereo not shown) | -2.97%
42 | CCCOC(=O)C1=C(C)NC2=C(C(=O)C(C(=O)OC)C(C)C2)C1c1ccc(N(CC)CC)cc1 (stereo not shown) | -5.21%
43 | COc1cc([N+](=O)[O-])ccc1NC(=O)CN1CCCC1 | 3.84%
44 | Cc1nn(C)cc1NC(=O)c1cc2nc(-c3ccco3)cc(C(F)(F)F)n2n1 | 4.66%
45 | Cc1cnc(NC2=NCCC2)s1 | 5.05%
46 | CN(C)CCn1c(C(=O)O)cc2ccccc21.Cl | 14.6%
47 | c1ccc(-n2nnnc2NC2CCCCC2)cc1 | 11%
48 | CCOC(=O)c1c(-c2ccc(C)o2)csc1N | 20.5%
49 | O=C(CNC1CCCCC1)NN=C(c1ccccc1)c1ccccc1 | -59.8%
50 | CCc1oc(C(=O)OC)cc1CSC(=N)N.Cl | 12%
51 | CC1(C(=O)Nc2nnc(SCc3ccccc3)s2)Cc2ccccc2C(=O)O1 (stereo not shown) | -24.6%
52 | COc1ccccc1/C(O)=C(\C#N)c1nc2ccccc2[nH]1 | 15%
53 | CC(NC(=O)COC(=O)CCNC(=O)c1ccco1)C12CC3CC(CC(C3)C1)C2 (stereo not shown) | 0.656%
54 | CC(Oc1ccc2c3c(c(=O)oc2c1)CCCC3)C(=O)NCCCn1ccnc1 (stereo not shown) | -2.45%
55 | CSc1ccc2c(c1)C(N1CCN(C)CC1)Cc1ccccc1S2.O=C([O-])/C=C\C(=O)[O-] (stereo not shown) | -65.2%

— paper PMC4336329 (PLoS ONE, 2015)
